This is a sample that favours compounds with a hit; in the whole collection about 13% have one here.
JMJD2E inh = qHTS Assay for Inhibitors of Human Jumonji Domain Containing 2E (JMJD2E); JMJD2E catalytic domain, FDH-coupled NADH fluorescence (FDH is formaldehyde dehydrogenase); Potency, µM (series often up to 57.1 µM), actives largely listed as inhibitors; hit rate 1.6% among 230,000; active = well fitted inhibition curve with a large enough effect, not every such curve was filed as active; inconclusive = small, poorly fitted or top-dose-only effect, or another doubt; inactive = no such curve, though single readings can be large or run the other way; also: nearly all actives have a fitted effect of over 50% in size
Target sequence (B2RXH2 1-337 limits assumed): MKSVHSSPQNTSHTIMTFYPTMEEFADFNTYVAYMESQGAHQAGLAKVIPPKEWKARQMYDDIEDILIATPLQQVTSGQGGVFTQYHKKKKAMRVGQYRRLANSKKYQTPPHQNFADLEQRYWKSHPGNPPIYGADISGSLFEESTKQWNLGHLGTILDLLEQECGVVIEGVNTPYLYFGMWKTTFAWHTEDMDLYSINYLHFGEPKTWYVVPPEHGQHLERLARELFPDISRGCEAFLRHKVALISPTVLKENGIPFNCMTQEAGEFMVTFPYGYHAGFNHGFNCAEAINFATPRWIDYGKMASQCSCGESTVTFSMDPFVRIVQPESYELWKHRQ
G9a inh = qHTS Assay for Inhibitors of Histone Lysine Methyltransferase G9a | Histone-lysine N-methyltransferase EHMT2 (Homo sapiens), Q96KQ7 | G9a H3K9 monomethylation, AlphaScreen, 2 h | Potency, µM (titrated, usually from 102 µM), hits mostly inhibitors | hit rate 8.8% among 350,000; also: nearly all actives have a fitted effect of over 75% in size
Target sequence (Q96KQ7 913-1193 limits assumed): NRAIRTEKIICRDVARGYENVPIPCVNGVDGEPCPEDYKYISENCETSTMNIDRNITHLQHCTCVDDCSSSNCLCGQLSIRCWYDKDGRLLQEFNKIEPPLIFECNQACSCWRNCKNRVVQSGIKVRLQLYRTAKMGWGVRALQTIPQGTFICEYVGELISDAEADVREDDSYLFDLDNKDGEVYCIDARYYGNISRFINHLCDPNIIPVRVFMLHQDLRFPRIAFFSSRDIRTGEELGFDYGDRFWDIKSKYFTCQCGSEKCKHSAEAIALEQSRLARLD
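Compounds were preincubated with 20 nM G9a for 15 min, after which biotinylated H3K9 peptide (500 nM) and SAM (20 uM) started a 2 h room-temperature reaction. Monomethylated product was quantified by antibody-based AlphaScreen chemiluminescence.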
ALDH1A1 inh = qHTS Assay for Inhibitors of Aldehyde Dehydrogenase 1 (ALDH1A1); Aldehyde dehydrogenase 1A1 (Homo sapiens), P00352; Purified ALDH1A1, NADH fluorescence, propionaldehyde substrate; hit rate 7.3% among 220,000; Potency, µM (highest dose often 75.3 µM), hits mostly inhibitors; active = well fitted inhibition curve with a large enough effect, not every such curve was filed as active; inconclusive = small, poorly fitted or top-dose-only effect, or another doubt; inactive = no such curve, though single readings can be large or run the other way
Sfp inh = qHTS Assay for Inhibitors of Bacillus subtilis Sfp phosphopantetheinyl transferase (PPTase); Potency, µM, hits mostly inhibitors; 4'-phosphopantetheinyl transferase ffp (Bacillus subtilis), Q9F4F7; hit rate 3.5% among 310,000; Biochemical Sfp PPTase activity, qHTS;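 also: the enzyme is Sfp with the accession as filed and its product quenches rhodamine fluorescence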
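Buffer: 50 mM Hepes-Na pH 7.6, 10 mM MgCl2, 0.01% Nonidet P-40, 0.01% BSA. Enzyme 15 nM, pre-exposed to compound 15 min; substrates then added and fluorescence change tracked over 30 min.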
miR-21 act = qHTS Assay for Modulators of miRNAs and/orActivators of miR-21. HeLa miR-21 FLuc reporter, luciferase, 48 h. Potency, µM (top dose mostly 38.3 µM), usual class: activators. 340,000 tested, under 10 active;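 also: miR-21 action dims this reporter so a rising signal means less miR-21 action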
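Luminescence from a firefly luciferase reporter carrying a miR-21 binding site downstream, stably expressed under a CMV promoter in HeLa cells that make miR-21 endogenously, reports miRNA modulation after 48 h compound exposure up to approximately 40uM final.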
LMNA splice mod = qHTS Assay for Modulators of Lamin A Splicing; HeLa LMNA splicing GFP/RFP minigene ratio, 48 h; Potency, µM (highest dose often 46.1 µM), actives largely listed as inhibitors; hit rate 0.01% among 200,000; AID 1487, 2009; active = well fitted inhibition curve with a large enough effect in the signal ratio, with a control signal flat, not every such curve was filed as active; inconclusive = small, poorly fitted or top-dose-only effect, or effect the other way, or a change in a side signal; the % refers to the signal ratio
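Read-out is the ratio of GFP to DsRed2 object intensity, acquired by 488 nm laser-scanning cytometry on HeLa lamin A-EGFP minigene reporter cells. Compound incubation 48 hrs at 37 °C in Opti-MEM with 2% FBS; DMSO 0.5% final.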
A number is an active result; [ ] = remark or other dose. Unless noted, calls follow the shape of the dose curve; as a rule, active = well fitted curve in the direction sought with a large enough effect; inconclusive = small, poorly fitted or top-dose-only effect, or another doubt; inactive = no such curve, though single readings can be large; an effect the other way counts as inactive or inconclusive.

What do the screens show for `CC1CCCCN1S(=O)(=O)c1ccc(N(C(=O)c2cnccn2)C(C(=O)NC2CCCCC2)c2cccs2)cc1` (stereo not drawn)?
JMJD2E inh: inactive; G9a inh: inactive; ALDH1A1 inh: 8.9µM; Sfp inh: inactive; miR-21 act: inactive; LMNA splice mod: inactive

How did Cc1ccc(S(=O)(=O)NC(=O)NC2CCCCC2)cc1 do in these assays?
G9a inh: inactive[12.7 µM]; Sfp inh: inactive

Results for COc1cccc(N2CC(C(=O)Nc3nnc(SCC(=O)NCc4ccco4)s3)CC2=O)c1 (stereo not drawn) ?
Sfp inh: 50.1µM; miR-21 act: inactive

How did CCC(CC)NC(=O)c1ccc(NS(=O)(=O)c2ccc3[nH]c(=O)[nH]c3c2)cc1 do in these assays?
Sfp inh: inconclusive; miR-21 act: inactive

What do the screens show for `COc1ccc(C(c2nnnn2Cc2cccs2)N2CCN(c3ccccc3F)CC2)cc1OC` (stereo not drawn)?
JMJD2E inh: inactive; G9a inh: 40µM; ALDH1A1 inh: inconclusive; Sfp inh: inconclusive; miR-21 act: inactive; LMNA splice mod: inactive

What do the screens show for `CCOc1ccccc1C(=O)Nc1cc2c(cc1N1CCCC1)n(CC)c(=O)n2CC`?
G9a inh: 45µM; Sfp inh: inactive; miR-21 act: inactive

Results for Cc1ccc(OCCn2c(=S)[nH]c3ccccc32)c(C(C)C)c1 ?
Sfp inh: inactive; miR-21 act: inactive

How did CCOc1cc(C(Nc2cc(C)ccn2)c2ccc3cccnc3c2O)ccc1OC (stereo not drawn) do in these assays?
G9a inh: 3.2µM; miR-21 act: inactive

What do the screens show for `Cc1ccc(/C=C/C(=O)c2cc(Br)ccc2OC(=O)c2ccco2)cc1`?
JMJD2E inh: inactive; G9a inh: inactive; ALDH1A1 inh: inconclusive; Sfp inh: inactive; miR-21 act: inactive; LMNA splice mod: inconclusive

How did NC(=O)CC(NC(=O)c1ccc(Br)cc1)c1ccc(NCc2ccc(F)cc2)c([N+](=O)[O-])c1 (stereo not drawn) do in these assays?
JMJD2E inh: inactive; G9a inh: inconclusive; Sfp inh: inactive; miR-21 act: inactive

What do the screens show for `COCC(=O)Oc1c(Sc2ccccc2[N+](=O)[O-])c(C)nn1C(C)(C)C`?
JMJD2E inh: inactive; G9a inh: 22µM; ALDH1A1 inh: 8.9µM; Sfp inh: inconclusive; miR-21 act: inactive; LMNA splice mod: inactive[9.22 µM]

How did Cc1cc(-n2nc3ccccc3n2)c(O)c([N+](=O)[O-])c1 do in these assays?
G9a inh: 79.4µM; Sfp inh: inactive; miR-21 act: inactive

Results for O=C(CSc1nccn1-c1cccc(Cl)c1)Nc1cccc2ccccc12 ?
G9a inh: 11µM; miR-21 act: inactive; LMNA splice mod: inconclusive

What do the screens show for `C[C@H](NC(=O)c1nc[nH]c1C(=O)N(C)Cc1ccccc1)c1ccccc1`?
G9a inh: inactive[2.33 µM]

Results for COc1cccc(CNCC(O)COc2ccc(C(=O)c3ccccc3)cc2)c1 (stereo not drawn) ?
G9a inh: 10µM; Sfp inh: inactive; miR-21 act: inactive

How did O=C(c1ccccc1)N1N=C(c2ccccc2)CC1(O)C(F)(F)F (stereo not drawn) do in these assays?
G9a inh: inactive[0.501 µM]; Sfp inh: inactive; miR-21 act: inactive

How did Cc1ccc(-c2nc(CS(=O)CC(=O)NCc3ccccc3)c(C)o2)cc1 (stereo not drawn) do in these assays?
JMJD2E inh: inactive; G9a inh: 50.1µM; ALDH1A1 inh: inactive; Sfp inh: inactive; miR-21 act: inactive; LMNA splice mod: inactive

Results for CCc1ccc(-n2nc3cc(C)c(NC(=O)c4cc(Cl)ccc4OC)cc3n2)cc1 ?
G9a inh: 14µM; miR-21 act: inactive

How did Cc1ccc(CN2C(=O)N/C(=C\c3ccc(-c4ccc(C(=O)O)cc4C)o3)C2=O)cc1 do in these assays?
JMJD2E inh: inconclusive; G9a inh: 40µM; ALDH1A1 inh: inconclusive; Sfp inh: inactive; miR-21 act: inactive

What do the screens show for `O=C(CSc1nnc(C2CCCCC2)o1)N1CCCCC1`?
JMJD2E inh: inactive; G9a inh: inactive; ALDH1A1 inh: inactive; Sfp inh: inactive; miR-21 act: inactive; LMNA splice mod: inactive

Results for CCCCC/C=C\C/C=C\C/C=C\CCCCCCC(=O)O ?
JMJD2E inh: inactive; G9a inh: inactive; ALDH1A1 inh: inactive; Sfp inh: inactive

How did O=C(Nc1cccc(F)c1)N1CC[C@@]2(CCCN(C(=O)c3ccco3)C2)C1 do in these assays?
G9a inh: inactive[12.7 µM]; ALDH1A1 inh: inconclusive; Sfp inh: inactive

How did CCCCOc1ccc(S(=O)(=O)Nc2ccc(NC(C)=O)cc2)cc1 do in these assays?
JMJD2E inh: inactive; G9a inh: inactive; ALDH1A1 inh: inactive; Sfp inh: inactive; miR-21 act: inactive; LMNA splice mod: inconclusive

How did O=C(N/N=C/c1ccccc1F)c1cccc2ccccc12 do in these assays?
G9a inh: inactive; Sfp inh: inactive; miR-21 act: inactive

What do the screens show for `CCOc1cc(/C=C2\SC(=S)N(NC(=O)c3cccnc3)C2=O)ccc1O`?
JMJD2E inh: inactive; G9a inh: inactive[12.7 µM]; ALDH1A1 inh: inconclusive; Sfp inh: inactive; miR-21 act: inactive

Results for CC1CCCCN1C(=O)CSc1nnc(-c2c[nH]c3ccccc23)o1 (stereo not drawn) ?
JMJD2E inh: inactive; G9a inh: inconclusive; ALDH1A1 inh: 25.1µM; Sfp inh: inactive; miR-21 act: inactive; LMNA splice mod: inactive

Results for COc1ccc(C(=O)Oc2c(Sc3ccc(Cl)cc3)c(C)nn2C(C)(C)C)cc1OC ?
G9a inh: inactive; miR-21 act: inactive

What do the screens show for `Cc1oc(-c2nc3ccccc3n2C)cc1C(=O)c1ccccc1`?
JMJD2E inh: inactive; G9a inh: 10µM; ALDH1A1 inh: inconclusive; Sfp inh: 22.4µM; miR-21 act: inactive; LMNA splice mod: inactive

How did CC(=O)c1cccc(NC(=O)CCc2c(C)nc3c(c(C)nn3-c3ccccc3)c2C)c1 do in these assays?
G9a inh: inactive; miR-21 act: inactive

Results for CCO/C=C1/C(=O)N(c2ccccc2OC)C(=O)c2ccccc21 ?
JMJD2E inh: inconclusive; G9a inh: 28µM; ALDH1A1 inh: inconclusive; Sfp inh: inactive; miR-21 act: inactive

How did Cc1cccc(CNC(=O)Cn2ccc3cc(S(=O)(=O)N4CCC(C)CC4)ccc32)c1 do in these assays?
G9a inh: inactive; miR-21 act: inactive
